Source: PubChem BioAssay AID488922 (Johns Hopkins Ion Channel Center, 2010)
The whole screen tested about 310,000 compounds, of which about 3,800 (1.2%) were called active. This is one part of a sample in which actives are shown more often than they occur.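 How the source made its calls: active means ratio B-score over 3 SD below the library mean, with starting fluorescence within 5 SD of its mean; inactive means the rest, inconclusive results apart.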

biological target: Potassium channel subfamily K member 9 (Homo sapiens) (UniProt Q9NPC2); experiment: KCNK9 potassium channel inhibitors, primary screen, HEK293 cells, thallium flux (AID 488922); settings: HEK293 KCNK9, FluxOR thallium flux fluorescence, at 10 µM; stronger effect = lower value;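 on B-score: negative B-score means less thallium flux so channel inhibition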
Sequence (Q9NPC2 whole entry, looked up): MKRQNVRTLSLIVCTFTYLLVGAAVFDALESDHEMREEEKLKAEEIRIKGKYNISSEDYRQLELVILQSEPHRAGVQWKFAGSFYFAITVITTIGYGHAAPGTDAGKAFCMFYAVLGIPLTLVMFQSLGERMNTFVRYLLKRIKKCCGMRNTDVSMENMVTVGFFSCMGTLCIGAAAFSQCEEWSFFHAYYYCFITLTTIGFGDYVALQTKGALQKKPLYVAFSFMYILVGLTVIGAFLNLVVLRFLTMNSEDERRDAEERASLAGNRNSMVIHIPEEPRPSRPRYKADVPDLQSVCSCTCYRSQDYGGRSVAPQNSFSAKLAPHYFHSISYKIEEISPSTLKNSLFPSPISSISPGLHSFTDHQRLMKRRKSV

Structure (SMILES) | B-score
O=C(CN1C(=O)S/C(=C\c2ccccc2F)C1=O)NCCCn1ccnc1 | inactive
O=C(CNC(=O)c1ccc(F)cc1)c1ccccc1 | inactive
COc1ccccc1NC(=O)CSc1nc2sc(C)c(C)c2c(=O)n1Cc1ccco1 | -9.54 (active)
COc1ccc(C2CC(c3cccs3)=NN2c2nc(C)c(C(C)=O)s2)cc1OC (stereo not given) | inactive
CN1CCN(CC#CCC2(O)c3ccccc3-c3ccccc32)CC1 | inactive
COc1ccc(-c2nc3c(s2)CCc2onc(-c4ccc(OC)cc4)c2-3)cc1 | inactive
CCN(c1ccccc1)S(=O)(=O)c1cc2c(cc1C)n(C)c(=O)c(=O)n2C | inactive
COc1ccc(CNc2ncnc3ccccc23)cc1 | inactive
O=C(N/C(=C\c1ccc(O)cc1)C(=O)N1CCCCC1)c1ccccc1 | inactive
O=C(Nc1ccc(O)cc1)c1ccc(NC(=O)c2ccco2)cc1 | inactive
Cc1cc(NC(=O)/C=C/C(=O)N(CC(=O)NC2CCCC2)c2ccc(F)cc2)no1 | inactive
C(=N\Nc1ccc2ccccc2n1)/c1ccc2c(c1)OCO2 | -6.68 (active)
O=C(CNC1CCCCC1)NCC1(c2ccccc2)CCCC1 | -7.46 (active)
CN1C(=O)/C(=C/C=C2\SCCN2C)OC1=S | inactive
O=C(CSC1CC(=O)N(CCc2ccccc2)C1=O)Nc1ccc(Cl)cc1 (stereo not given) | inactive
CCC1C(=O)NCCN1C(=O)c1ccc2nc(Cc3ccc(OC)cc3)oc2c1 (stereo not given) | inactive
COc1ccc(N2CCN(C(=O)CNC(=O)c3ccc(Br)o3)CC2)cc1 | inactive
O=C1CCN(CCCc2ccccc2)CCN1CCO | inactive

Structure (SMILES) | B-score
COc1cc(C)nc(N2CCCC(C(=O)NCC(C)C)C2)n1 (stereo not given) | inactive
COc1ccc(C(CCN(Cc2ccc(OC)c(OC)c2)C(=O)CCl)c2ccccc2)cc1 (stereo not given) | -11 (active)
CN(Cc1c(F)cccc1Cl)C(=O)CNC(=O)c1ccc2c(c1)OCO2 | inactive
COc1ccc(C(=O)N2CCc3cc(OC)c(OC)cc3C2c2cccc([N+](=O)[O-])c2)cc1 (stereo not given) | -15.3 (active)
CC(CC(=O)O)CC(=O)NNC(=O)c1cccc(Br)c1 (stereo not given) | inactive
COc1ccc2nc(Nc3nc(-c4cc5ccccc5oc4=O)cs3)sc2c1 | -6.66 (active)
CCOC(=O)CSc1nc2c(sc(=S)n2CCc2ccccc2)c(=O)n1Cc1ccco1 | -8.91 (active)
CC1CCC(NC(=O)CNC(=O)c2ccc3ccccc3c2)CC1 (stereo not given) | inactive
CCC(C)(C)n1nnnc1C(c1ccccc1OC)N1CCSCC1 (stereo not given) | -7.08 (active)
Cc1ccc(NC(=O)CC2C(=O)N(Cc3ccccc3)C(=S)N2NC(=O)c2cccc(F)c2)c(C)c1 (stereo not given) | inactive
COc1ccc(NC(=O)C2CCC(CNC(=O)[C@@H]3Cc4ccccc4CN3)CC2)cc1 (stereo not given in full) | inactive
Cc1ccc(C)c(OCCC(=O)OCC(=O)c2ccc3c(c2)NC(=O)CO3)c1 | inactive
NC(=O)CC(NC(=O)Cc1ccc(Br)cc1)c1ccc(NC2CC3CCC2C3)c([N+](=O)[O-])c1 (stereo not given) | inactive
Cc1ccccc1N1CCN(CC(=O)NCc2ccc(Cl)cc2)CC1 | inactive
CC(Sc1nc(-c2ccccc2)cc(C(F)(F)F)n1)C(=O)Nc1ccc2c(c1)OCO2 (stereo not given) | inactive
COc1ccc(C(=O)Nc2ccccc2C(=O)N/N=C/c2ccc(O)c(OC)c2)cc1 | -10.2 (active)
Nc1c(-c2ccccc2)nnn1Cc1ccccc1 | inactive
